Inconclusive results are not listed. Where a call stands in place of a potency, no number is given. The source made the active and inactive calls. The call rests on the fitted dose curve.
Target: Tyrosine-protein kinase ABL1 (Homo sapiens) (UniProt P00519)
Test: ABL1 kinase (ABL1-N-HiBiT) SDR gain of signal screen - plus ATP
Procedure, shortened: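 ABL1-N-HiBiT protein (10 nM final) with 50 uM ATP incubated with compounds for 30 min at RT, protected from light. Nano-Glo HiBiT reagent then added for 10 min; luminescence read on CCD imager, with DMSO neutral and imatinib positive controls.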

Sequence of Tyrosine-protein kinase ABL1 (Homo sapiens) (P00519 whole entry, looked up): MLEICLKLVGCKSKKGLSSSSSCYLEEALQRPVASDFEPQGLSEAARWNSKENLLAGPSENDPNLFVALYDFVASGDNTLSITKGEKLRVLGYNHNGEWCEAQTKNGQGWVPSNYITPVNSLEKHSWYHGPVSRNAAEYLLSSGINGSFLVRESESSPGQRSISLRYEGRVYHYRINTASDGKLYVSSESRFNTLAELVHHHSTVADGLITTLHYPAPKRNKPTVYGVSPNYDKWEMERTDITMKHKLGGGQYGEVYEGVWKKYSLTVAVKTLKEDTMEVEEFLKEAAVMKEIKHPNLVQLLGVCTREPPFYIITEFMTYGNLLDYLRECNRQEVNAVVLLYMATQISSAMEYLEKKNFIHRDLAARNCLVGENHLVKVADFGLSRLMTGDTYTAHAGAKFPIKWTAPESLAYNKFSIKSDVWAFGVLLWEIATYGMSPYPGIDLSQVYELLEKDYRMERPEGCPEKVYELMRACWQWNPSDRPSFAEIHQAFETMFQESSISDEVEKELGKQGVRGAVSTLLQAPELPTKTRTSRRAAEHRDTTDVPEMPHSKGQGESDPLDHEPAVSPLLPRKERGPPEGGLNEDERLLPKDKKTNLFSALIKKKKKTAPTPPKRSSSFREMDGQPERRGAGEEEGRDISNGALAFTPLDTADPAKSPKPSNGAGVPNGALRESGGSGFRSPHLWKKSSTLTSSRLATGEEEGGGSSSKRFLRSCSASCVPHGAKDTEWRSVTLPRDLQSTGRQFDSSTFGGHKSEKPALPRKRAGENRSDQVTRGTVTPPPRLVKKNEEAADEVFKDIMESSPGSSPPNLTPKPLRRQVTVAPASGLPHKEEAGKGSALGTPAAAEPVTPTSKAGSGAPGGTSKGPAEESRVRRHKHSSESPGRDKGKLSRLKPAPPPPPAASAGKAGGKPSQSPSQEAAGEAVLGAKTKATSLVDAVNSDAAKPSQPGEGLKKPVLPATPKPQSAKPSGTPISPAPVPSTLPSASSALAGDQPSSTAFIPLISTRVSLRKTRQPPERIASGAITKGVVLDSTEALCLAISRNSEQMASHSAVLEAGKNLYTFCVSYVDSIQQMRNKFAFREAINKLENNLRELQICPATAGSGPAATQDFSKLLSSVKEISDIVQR

Row | Compound | Potency
1 | Cc1sc2c(c1C)C(c1ccc(Cl)cc1)=N[C@@H](CC(=O)Nc1ccc(OCCOCCOCCOCCNc3cccc4c3C(=O)N(C3CCC(=O)NC3=O)C4=O)cc1)c1nnc(C)n1-2 (stereo partly drawn) | inactive
2 | Oc1ccc(-c2ccc(-c3cc(Nc4cccc(CNC5CC5)c4)n[nH]3)cc2)c(O)c1 | inactive
3 | COc1ccc(S(=O)(=O)N(C(C)=O)c2ccccc2/C=C/c2cc[n+]([O-])cc2)cc1 | inactive
4 | Cc1cc(O)c2c(c1)C(=O)c1cc(O)cc(O)c1C2=O | inactive
5 | FC(F)(F)c1ccc(/C=C/c2nc(COc3ccc(CCCCn4ccnn4)cc3)co2)cc1 | inactive
6 | O=C1CCC(N2C(=O)c3ccccc3C2=O)C(=O)N1 (stereo not drawn) | inactive
7 | NC1CCC(Nc2nc(Nc3ccc(C(=O)N4CCCCC4)cc3)c3ncn(-c4cccc(F)c4)c3n2)CC1 (stereo not drawn) | 2.11 µM (active)
8 | Cc1ccccc1-n1c([C@H](C)Nc2nc(N)nc3nc[nH]c23)nc2cccc(C)c2c1=O | inactive
9 | Cc1[nH]c(/C=C2\C(=O)Nc3ccc(S(=O)(=O)Cc4c(Cl)cccc4Cl)cc32)c(C)c1C(=O)N1CCC[C@@H]1CN1CCCC1 | inactive
10 | c1ccc(-c2oc3ncnc(NC[C@@H]4CCCO4)c3c2-c2ccccc2)cc1 | inactive
11 | Cc1c(Cl)cccc1S(=O)(=O)Nc1nc(NCCc2ccccc2)nc2c1CN(Cc1ccccc1)CC2 | inactive
12 | Cc1cc(C)c(/C=C2\C(=O)Nc3ccccc32)[nH]1 | inactive
13 | Cc1[nH]c2ccccc2c1C1=C(NCCc2ccc(F)cc2)C(=O)N(C)C1=O | inactive
14 | Nc1nc(NCCNc2ncc(-n3ccnc3)c(-c3ccc(Cl)cc3Cl)n2)ccc1[N+](=O)[O-] | inactive
15 | Cc1ccc(NC(=O)N2CCN(c3nc(N)nc4sc(-c5cccnc5)nc34)CC2)cc1 | inactive
16 | CC(C)(NS(=O)(=O)c1ccc2c(Cl)cnc(N=C(N)N)c2c1)C(=O)O | inactive
17 | O=c1c(O)c(-c2ccc(O)c(O)c2)oc2cc(O)cc(O)c12 | inactive
18 | COc1cc(N2CCN(C)CC2)ccc1Nc1nc(N)c(C(=O)c2c(Cl)cccc2Cl)s1 | inactive
19 | COc1ccc(-n2c(C)c([N+](=O)[O-])c3ccc(O)cc32)cc1 | inactive
20 | Cc1ccc(C(=O)Nc2ccc(Oc3cc4cnn(C)c4cc3-c3cn[nH]c3)c(F)c2)c(=O)n1-c1ccc(F)cc1 | inactive
21 | CN1CCN(c2ccc(Nc3ncc4cc(C#N)c(=O)n(C5CCCC5)c4n3)cc2)CC1 | inactive
22 | Cn1sc(=O)n(Cc2ccccc2)c1=O | inactive
23 | O=C(O)C1(Cc2cccc(Nc3nccs3)n2)CCC(Oc2cccc(Cl)c2F)CC1 (stereo not drawn) | 1.15 µM (active)
